# Source: PubChem (National Center for Advancing Translational Sciences (NCATS))
# Most compounds without a hit are left out; they make up all but 0.4% or so of the library.
# FMDV RLuc: antivirals against foot and mouth disease virus replicon; Potency, µM (doses to about 57.5 µM), for inactives: at the highest dose activity change, negative = inhibition, hits mostly inhibitors; 120,000 tested, 0.32% active; AID 1745857; FMDV replicon cells, Renilla luciferase signal; note: nearly all actives have a fitted effect of over 55% in size
# FMDV antiviral: antivirals against foot and mouth disease virus. Potency, µM (top dose mostly 57.5 µM), for the others: top-dose activity change, negative = inhibition, hits mostly inhibitors. FMDV antiviral cell assay, firefly luciferase signal. 120,000 tested, 0.23% active; note: nearly all actives have a fitted effect of over 60% in size
# Starred values were filed as active, the others as inactive; ? = inconclusive; ! = a repeat was not active. Calls come from the whole dose curve. % is set by controls: 0 for no effect and ±100 for the full control effect; potency is the fitted concentration of half-maximal effect.
SMILES,FMDV RLuc,FMDV antiviral
CCc1cc(=O)oc2cc(OC(C)C(=O)NCc3cccnc3)c(Cl)cc12 (stereo not given),-3%,0%
Cc1ccc(C(C)C)c(OCC(O)Cn2cnc3c2c(=O)n(C)c(=O)n3C)c1 (stereo not given),25µM*,25µM*
CCOC(=O)Cc1ccc(NC(=O)n2ncc3c(C)cccc32)cc1,-3%,?
CCOc1ccc(CN(CC)Cc2cc(=O)n3[nH]c(-c4cccc(C)c4)cc3n2)cc1,-11%,-13%
O=C(Nc1ccc(Cl)c(C(F)(F)F)c1)c1ccc(Cl)cc1Cl,?,22%
Cc1nc2cc(-c3cccc(F)c3)nn2c(C)c1CCC(=O)Nc1ccc(F)c(Cl)c1,-2%,2.2µM*
CCOC(=O)C1CCN(C(=O)Cn2ncn3nc(-c4ccco4)cc3c2=O)CC1,-17%,-15%
Cc1nc(CN2CCN(S(=O)(=O)c3cc(Cl)ccc3Cl)CC2)cs1,-11%,-21%
O=C(NCCC1CCCO1)c1cc(-c2ccc(F)cc2)nc2ccccc12 (stereo not given),30%,38%
CC(C)C(NC(=O)/C=C/c1ccc(Cl)cc1)C(C)C,6%,5%
Cc1csc(NC(=O)c2ccc(Oc3ccc(Br)cc3)nc2)n1,13µM*,?
Cc1ccc(N2C(=O)CSC23C(=O)N(CC(=O)Nc2ccc(C(C)C)cc2)c2ccccc23)cc1C (stereo not given),-27%,?
Cc1ccc(CN(Cc2cc(=O)n3[nH]c(-c4cccc(C)c4)cc3n2)CC(C)C)cc1,25µM*,?
Cn1cc(C(=O)NC2CCCCC2)c(-c2ccc3c(c2)OCCCO3)n1,20%,0%
O=C(NC1CCCC1)c1ccc2c(c1)N(Cc1ccc(F)cc1)C(=O)c1ccccc1S2,18%,-22%
O=c1c2c(-c3ccc(Br)cc3)csc2ncn1-c1ccccc1,-2%,1%
Cc1ccc2[nH]c(C)c(/C=C/c3cc[n+](C)cc3)c2c1,11µM*,13µM*
COc1ccc(CCNc2nccn(-c3ccc(C)c(C)c3)c2=O)cc1OC,7.9µM*,?
CCOc1cc(/C=C2/NC(=O)NC2=O)cc(Cl)c1OCC,-5%,-7%
COc1ccc(CNC(=O)c2nc(S(=O)(=O)Cc3ccccc3)ncc2Cl)cc1,2%,22µM*
Cc1ccc(-c2cc(=O)c3cc(NC(=O)C(C)(C)C)ccc3o2)cc1,0%,188%
CN(Cc1cccs1)C(=O)CCl,28µM*,?
Fc1ccccc1-c1nc(-c2cccc(Br)c2)no1,9%,0%
N#Cc1c(NC(=O)CSc2nccn2Cc2ccccc2)sc2c1CCC2,20%,94%
COc1ccccc1CNC(=O)Cn1c(=O)oc2cc(S(=O)(=O)N3CCC(C)CC3)ccc21,?,28µM*
SMILES,FMDV RLuc,FMDV antiviral
COc1ccc(-c2cc(C(F)(F)F)nc(S(C)(=O)=O)n2)cc1,?,-32%
Cc1ccc(C(=O)OCc2ncc(-c3ccccc3)o2)c(O)c1,8%,108%
O=C(Nc1ccc2cc[nH]c2c1)C(=O)NC1CCCCCC1,3%,179%
CC(Oc1ccc(Cl)cc1)C(=O)NN (stereo not given),-4%,-3%
Cc1ccc(NC(=O)CC(O)(c2nccn2C)C(F)(F)F)cc1F (stereo not given),81%,87%
COc1ccc(N2CCN(C(=O)CCc3c(C)nc4cc(-c5cccc(F)c5)nn4c3C)CC2)cc1,-4%,25µM*
CC#CC[N+](C)(C)CCCCCCCCCCCC,?,13µM*
N#Cc1nc(-c2ccccc2Cl)oc1NCc1ccc(Cl)cc1,106%,186%
CCCCCCCCCCCCCC[N+](C)(C)Cc1ccccc1,25µM*,?
Cc1nc(Nc2nc(CCC(C)C)cc(=O)[nH]2)nc2c(C)cccc12,-3%,-9%
COc1ccccc1-c1cc2nc(C)c(CCC(=O)Nc3cc(C)ccc3C)c(C)n2n1,-13%,35µM*
Cc1nsc(N)c1C(=O)OCc1csc(-c2ccccc2)n1,1.8µM*,-13%
CC1=C2C(=O)CC(c3ccc(Cl)cc3)CC2=Nc2ccccc2N1 (stereo not given),10µM*,8.9µM*
COc1ccccc1CNC(=O)Cn1c(=O)ccc2cc(S(=O)(=O)N3CCC(C)CC3)ccc21,56%,10%
CC1OC(OC2CCC3(C=O)[C@H]4CCC5(C)C(C6=CC(=O)OC6)CCC5(O)[C@@H]4CCC3(O)C2)C(O)C(O)C1O (stereo not given in full),-75%,-79%
C#CCNC(=O)C(C)N1CCC(CO)CC1 (stereo not given),4%,8%
CNc1snc(C)c1C(=O)OCc1csc(-c2ccc(F)cc2)n1,0.71µM*,?
Cc1ccc(Cl)cc1-n1ncc2c(NC3CCCCC3)ncnc21,25µM*!,?
N#Cc1ccc(NCCNC(=O)Nc2ccccc2)nc1,-41%,0%
CCn1c2c(c(=O)n3ncc(C(=O)Nc4cc(Cl)ccc4OC)c13)CN(Cc1ccc(OC)cc1)CC2,11%,-21%
C=CCNc1nc2c(c(=O)n(C)c(=O)n2C)n1CC,-8%,-7%
CCCCCCC[N+](CC)(CC)CCCCc1ccc(Cl)cc1,7.9µM*,?
